Measured values from PubChem BioAssay AID1159580 (chemical genetic matrix, 2015).
About 2,000 (36%) of roughly 5,500 compounds were called active. Inconclusive results (about 18%) are left out. No stated cut-off is given here; in the data, active means normalized growth mostly below about 0.91 (no sharp cut-off); inconclusive means no clear call, values can overlap the other calls; inactive means mostly above about 0.92. This is one part of the list.

Test: chemical genetic growth profiling, strain panel (AID 1159580);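 further: tested at 20 µM; growth read once vehicle control cultures reached saturation at 30 °C; 1 = growth at the plate median or of vehicle wells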
Conditions: growth OD

Measured: normalized growth

C[C@H]1[C@H]2CCC3C4CC=C5C[C@@H](N(C)C)CC[C@]5(C)C4CC[C@@]32CN1C (some centres not stated)
inactive: S. cerevisiae deletion strains, locus YJR075W, strain HOC1, stronger effect = lower value 0.974 | S. cerevisiae deletion strains, locus YKL009W, strain mrt4, stronger effect = lower value 0.985 | S. cerevisiae deletion strains, locus YKL068W, stronger effect = lower value 0.989 | S. cerevisiae deletion strains, locus YKL085W, strain MDH1 (second series), stronger effect = lower value 0.997 | S. cerevisiae deletion strains, locus YKL085W, strain MDH1, stronger effect = lower value 0.997 | S. cerevisiae deletion strains, locus YKL160W, strain elf1, stronger effect = lower value 0.995 | S. cerevisiae deletion strains, locus YKL190W, strain CNB1, stronger effect = lower value 0.98 | S. cerevisiae deletion strains, locus YKR001C, strain vps1, stronger effect = lower value 0.989 | S. cerevisiae deletion strains, locus YKR026C, strain gcn3, stronger effect = lower value 0.99 | S. cerevisiae deletion strains, locus YKR091W, strain srl3, stronger effect = lower value 0.995 | S. cerevisiae deletion strains, locus YLL001W, strain dnm1, stronger effect = lower value 0.98 | S. cerevisiae deletion strains, locus YLL026W, stronger effect = lower value 0.987 | S. cerevisiae deletion strains, locus YLL041C, strain sdh2, stronger effect = lower value 1 | S. cerevisiae deletion strains, locus YLR027C, strain aat2, stronger effect = lower value 0.996 | S. cerevisiae deletion strains, locus YLR039C, strain RIC1, stronger effect = lower value 1.01 | S. cerevisiae deletion strains, locus YLR058C, strain SHM2, stronger effect = lower value 0.98 | S. cerevisiae deletion strains, locus YLR102C, strain apc9, stronger effect = lower value 0.992 | S. cerevisiae deletion strains, locus YLR113W, strain HOG1, stronger effect = lower value 1.02 | S. cerevisiae deletion strains, locus YLR221C, strain rsa3, stronger effect = lower value 0.997 | S. cerevisiae deletion strains, locus YLR258W, strain gsy2, stronger effect = lower value 0.975 | S. cerevisiae deletion strains, locus YLR262C, strain YPT6 (second series), stronger effect = lower value 1 | S. cerevisiae deletion strains, locus YLR262C, strain YPT6, stronger effect = lower value 0.962 | S. cerevisiae deletion strains, locus YLR268W, strain sec22, stronger effect = lower value 1.02 | S. cerevisiae deletion strains, locus YLR320W, strain mms22, stronger effect = lower value 0.955 | S. cerevisiae deletion strains, locus YLR330W, strain CHS5, stronger effect = lower value 0.992 | S. cerevisiae deletion strains, locus YLR342W, strain FKS1 (second series), stronger effect = lower value 0.986 | S. cerevisiae deletion strains, locus YLR342W, strain FKS1, stronger effect = lower value 0.991 | S. cerevisiae deletion strains, locus YLR357W, strain rsc2, stronger effect = lower value 0.955 | S. cerevisiae deletion strains, locus YLR370C, strain arc18, stronger effect = lower value 0.992 | S. cerevisiae deletion strains, locus YLR371W, strain rom2, stronger effect = lower value 0.981 | S. cerevisiae deletion strains, locus YLR384C, strain iki3, stronger effect = lower value 0.983 | S. cerevisiae deletion strains, locus YLR418C, strain cdc73, stronger effect = lower value 0.937 | S. cerevisiae deletion strains, locus YML016C, strain PPZ1, stronger effect = lower value 0.993 | S. cerevisiae deletion strains, locus YML032C, strain rad52, stronger effect = lower value 0.94 | S. cerevisiae deletion strains, locus YML120C, strain ndi1, stronger effect = lower value 1.01 | S. cerevisiae deletion strains, locus YML124C, strain tub3, stronger effect = lower value 0.996 | S. cerevisiae deletion strains, locus YMR058W, strain fet3, stronger effect = lower value 0.993 | S. cerevisiae deletion strains, locus YMR078C, strain ctf18, stronger effect = lower value 0.988 | S. cerevisiae deletion strains, locus YMR125W, strain sto1, stronger effect = lower value 0.947 | S. cerevisiae deletion strains, locus YMR129W, stronger effect = lower value 0.997 | S. cerevisiae deletion strains, locus YMR205C, strain PFK2, stronger effect = lower value 0.935 | S. cerevisiae deletion strains, locus YMR223W, strain ubp8, stronger effect = lower value 0.972 | S. cerevisiae deletion strains, locus YMR231W, strain pep5, stronger effect = lower value 0.994 | S. cerevisiae deletion strains, locus YMR263W, strain SAP30, stronger effect = lower value 0.987 | S. cerevisiae deletion strains, locus YMR307W, strain GAS1, stronger effect = lower value 0.874 | S. cerevisiae deletion strains, locus YNL067W, strain RPL9B, stronger effect = lower value 0.978 | S. cerevisiae deletion strains, locus YNL071W, strain lat1, stronger effect = lower value 0.987 | S. cerevisiae deletion strains, locus YNL128W, strain TEP1, stronger effect = lower value 0.981 | S. cerevisiae deletion strains, locus YNL153C, strain GIM3, stronger effect = lower value 0.982 | S. cerevisiae deletion strains, locus YNL183C, strain NPR1, stronger effect = lower value 0.973 | S. cerevisiae deletion strains, locus YNL209W, strain ssb2, stronger effect = lower value 1 | S. cerevisiae deletion strains, locus YNL233W, strain BNI4, stronger effect = lower value 1 | S. cerevisiae deletion strains, locus YNL248C, strain rpa49, stronger effect = lower value 0.991 | S. cerevisiae deletion strains, locus YNL250W, strain rad50, stronger effect = lower value 0.965 | S. cerevisiae deletion strains, locus YNL271C, strain bni1, stronger effect = lower value 0.988 | S. cerevisiae deletion strains, locus YNL298W, strain CLA4, stronger effect = lower value 0.977 | S. cerevisiae deletion strains, locus YNL307C, strain MCK1, stronger effect = lower value 0.988 | S. cerevisiae deletion strains, locus YNL322C, strain KRE1 (second series), stronger effect = lower value 0.992 | S. cerevisiae deletion strains, locus YNL322C, strain KRE1, stronger effect = lower value 0.994 | S. cerevisiae deletion strains, locus YNR049C, strain mso1, stronger effect = lower value 0.997 | S. cerevisiae deletion strains, locus YNR052C, strain pop2, stronger effect = lower value 0.978 | S. cerevisiae deletion strains, locus YOL006C, strain TOP1, stronger effect = lower value 0.991 | S. cerevisiae deletion strains, locus YOL012C, strain htz1 0.864 | S. cerevisiae deletion strains, locus YOL147C, strain pex11, stronger effect = lower value 0.991 | S. cerevisiae deletion strains, locus YOR001W, strain rrp6, stronger effect = lower value 1.02 | S. cerevisiae deletion strains, locus YOR061W, strain CKA2, stronger effect = lower value 0.96 | S. cerevisiae deletion strains, locus YOR069W, strain VPS5, stronger effect = lower value 1 | S. cerevisiae deletion strains, locus YOR070C, strain gyp1, stronger effect = lower value 0.993 | S. cerevisiae deletion strains, locus YOR080W, strain dia2, stronger effect = lower value 0.978 | S. cerevisiae deletion strains, locus YOR083W, strain WHI5, stronger effect = lower value 1 | S. cerevisiae deletion strains, locus YOR106W, strain vam3, stronger effect = lower value 1 | S. cerevisiae deletion strains, locus YOR136W, strain idh2, stronger effect = lower value 0.991 | S. cerevisiae deletion strains, locus YOR144C, strain elg1, stronger effect = lower value 0.991 | S. cerevisiae deletion strains, locus YOR184W, strain ser1, stronger effect = lower value 0.963 | S. cerevisiae deletion strains, locus YOR231W, strain MKK1, stronger effect = lower value 1.01 | S. cerevisiae deletion strains, locus YOR265W, strain rbl2, stronger effect = lower value 0.991 | S. cerevisiae deletion strains, locus YOR270C, strain vph1, stronger effect = lower value 1 | S. cerevisiae deletion strains, locus YOR290C, strain snf2, stronger effect = lower value 0.96 | S. cerevisiae deletion strains, locus YOR316C, strain cot1, stronger effect = lower value 0.989 | S. cerevisiae deletion strains, locus YPL051W, strain arl3, stronger effect = lower value 1 | S. cerevisiae deletion strains, locus YPL055C, strain LGE1, stronger effect = lower value 0.952 | S. cerevisiae deletion strains, locus YPL078C, strain atp4, stronger effect = lower value 1.01 | S. cerevisiae deletion strains, locus YPL106C, strain sse1, stronger effect = lower value 0.977 | S. cerevisiae deletion strains, locus YPL240C, strain hsp82, stronger effect = lower value 0.993 | S. cerevisiae deletion strains, locus YPL241C, strain CIN2, stronger effect = lower value 0.994 | S. cerevisiae deletion strains, locus YPL256C, strain CLN2, stronger effect = lower value 1.01 | S. cerevisiae deletion strains, locus YPR119W, strain clb2, stronger effect = lower value 1.01 | S. cerevisiae deletion strains, locus YPR141C, strain kar3, stronger effect = lower value 0.98 | S. cerevisiae deletion strains, locus YPR163C, strain tif3, stronger effect = lower value 0.986 | S. cerevisiae deletion strains, locus YPR167C, strain met16, stronger effect = lower value 0.987 | S. cerevisiae deletion strains, strain wtn01, stronger effect = lower value 1.02 | S. cerevisiae strains, strain wild type, stronger effect = lower value 0.981
